Source: PubChem BioAssay (EPA / NIEHS)
Calls of active or inactive are those of the source. How the source made its calls: active means hit-call score of the fitted dose curve at least 0.9, where 1 is the maximum; inactive means score below 0.9.

What was measured:
[1] = read-out: Urokinase-type plasminogen activator receptor (uPAR), PLAUR (gene 5329); assay: BSK_4H_uPAR: BioMAP Diversity Plus: 4H Assay for Urokinase-type plasminogen activator receptor (uPAR) Biomarker Activity (AID 2283030); settings: primary human endothelial cells (HUVEC); actives raise or lower the signal
Outline: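 HUVEC, 24 h post-dose; uPAR by ELISA; bidirectional fit vs DMSO baseline.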

[2] = read-out: Vascular endothelial growth factor receptor 2 (Homo sapiens) (UniProt P35968); assay: BSK_4H_VEGFRII: BioMAP Diversity Plus: 4H Assay for Vascular endothelial growth factor receptor 2 (VEGFR2) Biomarker Activity (AID 2283031); settings: primary human endothelial cells (HUVEC); actives raise or lower the signal;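 on AC50: cell-surface VEGFR2 protein level quantified by ELISA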
Outline: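 HUVEC (human primary), 4H system; 24 h post-dose; VEGFRII by ELISA; bidirectional curve fit vs DMSO baseline; gain or loss of signal scored.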

[3] = read-out: Human Leukocyte Antigen - DR isotype (HLADR), HLA-DRA (gene 3122); assay: BSK_BE3C_HLADR: BioMAP Diversity Plus: BE3C Assay for Human Leukocyte Antigen - DR isotype (HLADR) Biomarker Activity (AID 2283032); settings: primary human bronchial epithelial cells; actives raise or lower the signal
Outline: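 Cell-surface HLA-DR ELISA readout at 24 h after dosing in the BE3C primary human lung bronchial epithelial system; gain or loss of signal against DMSO, with parallel sulforhodamine B staining of total protein for overt cytotoxicity.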

[4] = read-out: Vascular cell adhesion molecule 1 (VCAM1), VCAM1 (gene 7412); assay: BSK_4H_VCAM1: BioMAP Diversity Plus: 4H Assay for Vascular cell adhesion molecule 1 (VCAM1) Biomarker Activity (AID 2283033); settings: primary human endothelial cells (HUVEC); actives raise or lower the signal
Outline: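 VCAM-1 ELISA read 24 h after chemical dosing of HUVEC in the BioMAP 4H system, with gain or loss of signal fitted relative to DMSO. Parallel SRB staining (560 nm) checked overt cytotoxicity.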

[5] = read-out: Monokine induced gamma interferon (MIG), CXCL9 (gene 4283); assay: BSK_BE3C_MIG: BioMAP Diversity Plus: BE3C Assay for Monokine induced gamma interferon (MIG) Biomarker Activity (AID 2283035); settings: primary human bronchial epithelial cells; actives raise or lower the signal
Outline: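 Dose cells (human primary bronchial epithelial), incubate 24 h, quantify MIG by ELISA, then fit concentration–response in both directions relative to DMSO control.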

[6] = read-out: Transforming growth factor beta 1 (TGFb1), TGFB1 (gene 7040); assay: BSK_BE3C_TGFb1: BioMAP Diversity Plus: BE3C Assay for Transforming growth factor beta 1 (TGFb1) Biomarker Activity (AID 2283036); settings: primary human bronchial epithelial cells; actives raise or lower the signal
Outline: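 ELISA readout of TGF-b1 from human lung bronchial epithelial primary cells, taken 24 h post-treatment. Gain or loss of signal fitted relative to DMSO baseline, with parallel SRB staining for overt cytotoxicity.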

[7] = read-out: urokinase plasminogen activator (uPA), PLAU (gene 5328); assay: BSK_BE3C_uPA: BioMAP Diversity Plus: BE3C Assay for urokinase plasminogen activator (uPA) Biomarker Activity (AID 2283038); settings: primary human bronchial epithelial cells; actives raise or lower the signal
Outline: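 ELISA read-out of uPA in human lung primary bronchial epithelial cultures, 24 h post-dosing. Gain or loss of signal fitted bidirectionally relative to DMSO baseline; cytotoxicity checked in parallel cultures via SRB total protein stain.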

[8] = read-out: Urokinase-type plasminogen activator receptor (uPAR), PLAUR (gene 5329); assay: BSK_BE3C_uPAR: BioMAP Diversity Plus: BE3C Assay for Urokinase-type plasminogen activator receptor (uPAR) Biomarker Activity (AID 2283039); settings: primary human bronchial epithelial cells; actives raise or lower the signal
Outline: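 uPAR levels were measured by ELISA after 24 h compound treatment of primary human bronchial epithelial cells, fitted in both directions relative to DMSO. Parallel SRB staining served as the cytotoxicity read-out.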

[9] = read-out: Interleukin-6 (IL6), IL6 (gene 3569); assay: BSK_CASM3C_IL6: BioMAP Diversity Plus: CASM3C Assay for Interleukin-6 (IL6) Biomarker Activity for (AID 2283040); settings: primary human coronary artery smooth muscle cells; actives raise or lower the signal
[10] = read-out: Tissue plasminogen activator (tPA), PLAT (gene 5327); assay: BSK_BE3C_tPA: BioMAP Diversity Plus: BE3C Assay for Tissue plasminogen activator (tPA) Biomarker Activity (AID 2283041); settings: primary human bronchial epithelial cells; actives raise or lower the signal
Outline: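 tPA measured by ELISA 24 h after dosing human primary bronchial epithelial cells (BE3C system). Changes in either direction were fitted against DMSO. Parallel cultures were stained with SRB to flag overt cytotoxicity.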

[11] = read-out: Interleukin-8 (IL8), CXCL8 (gene 3576); assay: BSK_CASM3C_IL8: BioMAP Diversity Plus: CASM3C Assay for Interleukin-8 (IL8) Biomarker Activity (AID 2283042); settings: primary human coronary artery smooth muscle cells; actives raise or lower the signal;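 further: IL-8 protein level quantified by ELISA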
[12] = read-out: Human Leukocyte Antigen - DR isotype (HLADR), HLA-DRA (gene 3122); assay: BSK_CASM3C_HLADR: BioMAP Diversity Plus: CASM3C Assay for Human Leukocyte Antigen - DR isotype (HLADR) Biomarker Activity (AID 2283043); settings: primary human coronary artery smooth muscle cells; actives raise or lower the signal;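 further: cell-surface HLA-DR protein level quantified by ELISA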
[13] = read-out: Macrophage colony-stimulating factor (MCSF), CSF1 (gene 1435); assay: BSK_CASM3C_MCSF: BioMAP Diversity Plus: CASM3C Assay for Macrophage colony-stimulating factor (MCSF) Biomarker Activity (AID 2283044); settings: primary human coronary artery smooth muscle cells; actives raise or lower the signal;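 further: M-CSF protein amount quantified by ELISA after 24 h exposure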
[14] = read-out: Low-density lipoprotein receptor (LDLR), LDLR (gene 3949); assay: BSK_CASM3C_LDLR: BioMAP Diversity Plus: CASM3C Assay for Low-density lipoprotein receptor (LDLR) Biomarker Activity (AID 2283045); settings: primary human coronary artery smooth muscle cells; actives raise or lower the signal;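 further: LDLR protein level on the cell surface quantified by ELISA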
[15] = read-out: Monocyte Chemoattractant Protein-1 (MCP1), CCL2 (gene 6347); assay: BSK_CASM3C_MCP1: BioMAP Diversity Plus: CASM3C Assay for Monocyte Chemoattractant Protein-1 (MCP1) Biomarker Activity (AID 2283046); settings: primary human coronary artery smooth muscle cells; actives raise or lower the signal;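 further: MCP-1 level quantified by ELISA 24 h after dosing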
[16] = BSK_CASM3C_Proliferation: Cell Proliferation Assessment in the BioMAP Diversity Plus: CASM3C Assay (AID 2283047); settings: primary human coronary artery smooth muscle cells;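 further: sulforhodamine B total protein stain as relative cell number at 560 nm; sub-confluent cells exposed 48 h before staining; fitted both ways against DMSO so gain or loss of cell number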
[17] = read-out: Monokine induced gamma interferon (MIG), CXCL9 (gene 4283); assay: BSK_CASM3C_MIG: BioMAP Diversity Plus: CASM3C Assay for Monokine induced gamma interferon (MIG) Biomarker Activity (AID 2283048); settings: primary human coronary artery smooth muscle cells; actives raise or lower the signal;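 further: MIG protein level measured by ELISA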
[18] = read-out: serum amyloid A (SAA), SAA1 (gene 6288); assay: BSK_CASM3C_SAA: BioMAP Diversity Plus: CASM3C Assay for serum amyloid A (SAA) Biomarker Activity (AID 2283049); settings: primary human coronary artery smooth muscle cells; actives raise or lower the signal;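 further: SAA protein level quantified by ELISA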
[19] = read-out: Interferon-gamma inducible Protein 10 (IP10), CXCL10 (gene 3627); assay: BSK_BE3C_IP10: BioMAP Diversity Plus: BE3C Assay for Interferon-gamma inducible Protein 10 (IP10) Biomarker Activity (AID 2283034); settings: primary human bronchial epithelial cells; actives raise or lower the signal
Outline: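 IP-10 quantified by ELISA in human primary bronchial epithelial cell cultures at 24 hours post-dosing. Gain or loss of signal fitted relative to DMSO; parallel SRB staining assessed overt cytotoxicity.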

[20] = read-out: Plasminogen activator inhibitor-1 (PAI1), SERPINE1 (gene 5054); assay: BSK_BE3C_PAI1: BioMAP Diversity Plus: BE3C Assay for Plasminogen activator inhibitor-1 (PAI1) Biomarker Activity (AID 2283037); settings: primary human bronchial epithelial cells; actives raise or lower the signal
Outline: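 PAI-1 was measured by ELISA in human primary bronchial epithelial cultures 24 h after chemical dosing, with cytotoxicity checked by SRB total-protein staining in parallel cultures. Activity was fitted in both directions relative to DMSO.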

Measured: AC50

O=C(c1ccc(O)cc1O)c1ccc(O)cc1O
not listed: [19] | [20]
inactive: all other assays above

CC(=O)S[C@@H]1CC2=CC(=O)CC[C@]2(C)[C@H]2CC[C@@]3(C)[C@@H](CC[C@@]34CCC(=O)O4)[C@H]12
active: [4] 34.3 µM | [11] 23.6 µM | [12] 27.3 µM | [15] 20 µM | [16] 31.4 µM
not listed: [19] | [20]
inactive: all other assays above

N[C@@H](Cc1cc(I)c(Oc2ccc(O)c(I)c2)c(I)c1)C(=O)O
active: [10] 16 µM
not listed: [19] | [20]
inactive: all other assays above

COC(=O)c1c(Cl)nn(C)c1S(=O)(=O)NC(=O)Nc1nc(OC)cc(OC)n1
not listed: [19] | [20]
inactive: all other assays above

COc1nc(C)nc(NC(=O)NS(=O)(=O)c2ccccc2OCCCl)n1
active: [15] 0.441 µM
not listed: [19] | [20]
inactive: all other assays above

COc1c(Cl)ccc(Cl)c1C(=O)O
not listed: [2]
inactive: all other assays above

CCSC(=O)N(CC(C)C)CC(C)C
not listed: [19] | [20]
inactive: all other assays above

CCN(Cc1c(F)cccc1Cl)c1c([N+](=O)[O-])cc(C(F)(F)F)cc1[N+](=O)[O-]
active: [4] 4.57 µM | [14] 13.5 µM | [16] 12.3 µM
not listed: [19] | [20]
inactive: all other assays above

C#CCOC(=O)[C@@H](C)Oc1ccc(Oc2ncc(Cl)cc2F)cc1
not listed: [19]
inactive: all other assays above

CCC(C)OC(=O)N1CCCCC1CCO (stereo unspecified)
not listed: [19] | [20]
inactive: all other assays above

Oc1ccc(C(c2ccc(O)cc2)C(Cl)(Cl)Cl)cc1
active: [1] 31.4 µM | [3] 26.5 µM | [4] 26 µM | [19] 29.3 µM | [5] 34.7 µM | [20] 28.5 µM | [7] 36.6 µM | [8] 31.1 µM | [13] 9.36 µM | [16] 20 µM
inactive: [6] | [9] | [10] | [11] | [12] | [14] | [15] | [17] | [18]

CC1(C)C(C=C(Cl)Cl)C1C(=O)OCc1cccc(Oc2ccccc2)c1 (stereo unspecified)
active: [9] 6.26 µM
not listed: [19] | [20]
inactive: all other assays above

CC(C)CCCCCCc1ccc(O)cc1
active: [1] 9.57 µM | [2] 5.29 µM | [3] 26.2 µM | [4] 7.96 µM | [5] 33.4 µM | [6] 26.2 µM | [7] 31.6 µM | [8] 33.3 µM | [9] 36.9 µM | [10] 14.5 µM | [11] 36.2 µM | [12] 28.8 µM | [13] 31.2 µM | [15] 34.3 µM | [16] 15 µM | [17] 35.8 µM | [18] 30.9 µM
